# Measurements as given in PubChem BioAssay (EPA / NIEHS).
# Calls of active or inactive are those of the source. The calls were made as follows: active = hit-call score of the fitted dose curve at least 0.9, where 1 is the maximum; inactive = score below 0.9.
# Legend:
# [1] = ATG_CRE_CIS: Attagene CIS-FACTORIAL HepG2 Assay for human cAMP Responsive Element (CRE) binding protein 3 (AID 2282926); details: HepG2 CRE cis-reporter, Attagene multiplexed mRNA; actives raise or lower the signal
# Summary of the method: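 HepG2 cells transiently transfected with a multiplexed reporter library (CRE-driven unit among them) were dosed for 24 h. Reporter mRNA was quantified by RT-PCR, fluorescent labelling, HpaI digestion and capillary electrophoresis, with bidirectional fitting against DMSO baseline.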
# [2] = ATG_DR4_LXR_CIS: Attagene CIS-FACTORIAL HepG2 Assay for human Liver X Receptor (LXR), DR4 submotif (AID 2282929); details: HepG2 Attagene DR4 cis-reporter, mRNA transcription; actives raise or lower the signal
# Summary of the method: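 Cells were transfected with multiple reporter transcription units, exposed to chemicals for 24 hours, then lysed for RNA. Reporter mRNA induction was measured by RT-PCR with capillary electrophoresis detection and fitted in both directions relative to DMSO.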
# [3] = ATG_AP_2_CIS: Attagene CIS-FACTORIAL HepG2 Assay for human Activator Protein 2 (AP-2) (AID 2282932); details: HepG2 AP-2 cis-reporter, Attagene transcription factor profiling; actives raise or lower the signal
# Summary of the method: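 HepG2, transient MRTU transfection, cis-regulated reporters; 24 h compound exposure; RNA isolated, RT-PCR, 6-FAM labelling, HpaI digest, CE fluorescence. DMSO = negative control/baseline, bidirectional fit.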
# [4] = ATG_BRE_CIS: Attagene CIS-FACTORIAL HepG2 Assay for human Bone Morphogenetic Protein (BMP) Response Element (BRE) (AID 2282933); details: HepG2 BMP response element reporter, Attagene transcription factor profiling; actives raise or lower the signal
# Summary of the method: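 Transient MRTU transfection of human HepG2 liver cells; 24 h compound treatment; total RNA isolated, reverse-transcribed, PCR-amplified, 6-FAM labelled, HpaI-cut, capillary electrophoresis. DMSO = negative control/baseline, bidirectional fit.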
# [5] = target: Transcription factor E2F1 (Homo sapiens) (UniProt Q01094); experiment: ATG_E2F_CIS: Attagene CIS-FACTORIAL HepG2 Assay for human E2F Transcription Factor 1 (AID 2282935); details: HepG2 Attagene cis-reporter, E2F reporter RNA transcripts; actives raise or lower the signal
# Chain of Transcription factor E2F1 (Homo sapiens) (Q01094 whole entry, looked up): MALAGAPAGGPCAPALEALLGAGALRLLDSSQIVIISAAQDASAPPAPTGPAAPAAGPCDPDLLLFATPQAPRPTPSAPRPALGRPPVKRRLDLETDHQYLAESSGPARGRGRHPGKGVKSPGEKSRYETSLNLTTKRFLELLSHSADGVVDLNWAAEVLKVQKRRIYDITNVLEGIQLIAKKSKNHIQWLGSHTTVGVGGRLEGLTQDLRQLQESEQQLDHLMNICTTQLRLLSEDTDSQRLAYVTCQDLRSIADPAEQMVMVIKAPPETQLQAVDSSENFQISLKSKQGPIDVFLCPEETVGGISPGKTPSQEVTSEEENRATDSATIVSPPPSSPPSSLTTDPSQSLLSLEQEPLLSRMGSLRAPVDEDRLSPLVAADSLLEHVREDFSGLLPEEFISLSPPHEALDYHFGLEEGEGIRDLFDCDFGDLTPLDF
# Summary of the method: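 Cis-element reporter mRNA induction in transiently transfected HepG2, 24 h exposure. Activity fitted in both directions relative to DMSO negative control.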
# [6] = ATG_E_Box_CIS: Attagene CIS-FACTORIAL HepG2 Assay for human Enhancer Box (E-box) (AID 2282936); details: HepG2 E-box cis-reporter transcription, actives raise or lower the signal
# Summary of the method: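 Cells: HepG2 (human liver), transient MRTU transfection. Exposure 24 h. RNA → oligo(dT) RT → PCR → 6-FAM label → HpaI → CE. Activity fitted both directions relative to DMSO.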
# [7] = ATG_M_19_CIS: Attagene CIS-FACTORIAL HepG2 Assay for M19 Transcription Factor (Internal Marker) (AID 2282939); details: HepG2 Attagene CIS-FACTORIAL M19 internal marker reporter; actives raise or lower the signal
# Summary of the method: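 Transfect HepG2 with MRTU reporter library → dose chemical, 24 h → isolate total RNA, reverse-transcribe with oligo(dT) → PCR, 6-FAM label, HpaI cut (2 h, 37 C) → capillary electrophoresis. Bidirectional fit vs DMSO.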
# [8] = ATG_Ets_CIS: Attagene CIS-FACTORIAL HepG2 Assay for human Erythroblast Transformation Specific (ETS) (AID 2282941); details: HepG2 ETS cis-reporter transcription, actives raise or lower the signal
# Summary of the method: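 Human HepG2 hepatoma cells were transiently transfected with promoter-driven reporter constructs and treated for 24 hours. Reporter transcripts were quantified by RT-PCR with fluorescent primer extension; bidirectional curve fitting used DMSO as reference.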
# [9] = target: Hepatocyte nuclear factor 3-beta (Homo sapiens) (UniProt Q9Y261); experiment: ATG_FoxA2_CIS: Attagene CIS-FACTORIAL HepG2 Assay for human Forkhead box A2 (FOXA2) (AID 2282942); details: HepG2 cis-reporter transcription factor activity, 24 h; actives raise or lower the signal
# Chain of Hepatocyte nuclear factor 3-beta (Homo sapiens) (Q9Y261 whole entry, looked up): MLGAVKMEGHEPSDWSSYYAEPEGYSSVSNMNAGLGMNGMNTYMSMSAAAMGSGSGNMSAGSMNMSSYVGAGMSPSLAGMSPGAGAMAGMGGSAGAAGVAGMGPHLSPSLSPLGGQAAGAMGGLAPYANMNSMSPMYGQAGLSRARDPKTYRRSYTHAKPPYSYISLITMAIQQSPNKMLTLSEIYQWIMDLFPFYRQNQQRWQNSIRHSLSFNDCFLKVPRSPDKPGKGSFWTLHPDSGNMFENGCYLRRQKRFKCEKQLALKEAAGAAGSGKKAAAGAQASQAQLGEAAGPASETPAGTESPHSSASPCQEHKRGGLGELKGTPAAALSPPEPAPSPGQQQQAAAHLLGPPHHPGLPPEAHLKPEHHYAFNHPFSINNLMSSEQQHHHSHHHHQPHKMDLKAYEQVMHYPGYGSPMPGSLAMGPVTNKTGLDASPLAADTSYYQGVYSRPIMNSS
# Summary of the method: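 Endogenous transcription factor activity was read in HepG2 cells carrying transiently transfected cis-promoter reporter units. After 24 h dosing, reporter mRNA was quantified by RT-PCR and capillary electrophoresis, and values fitted bidirectionally versus DMSO.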
# [10] = ATG_FoxO_CIS: Attagene CIS-FACTORIAL HepG2 Assay for human Forkhead box O (FoxO) (AID 2282943); details: HepG2 Attagene cis-reporter, FoxO element, mRNA; actives raise or lower the signal
# Summary of the method: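 HepG2, transient MRTU transfection (cis element, endogenous TFs). Dose 24 h. TriZol RNA → oligo(dT) RT → PCR → 6-FAM primer extension → HpaI cut → CE. Gain/loss vs DMSO.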
# [11] = ATG_GATA_CIS: Attagene CIS-FACTORIAL HepG2 Assay for human GATA Binding Protein (AID 2282944); details: HepG2 GATA cis-element reporter, Attagene multiplex mRNA; actives raise or lower the signal
# Summary of the method: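 Transient MRTU transfection, HepG2, 24 h compound exposure. Total RNA → oligo(dT) RT → PCR → 6-FAM primer extension → HpaI cut → CE. Bidirectional fit vs DMSO.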
# [12] = ATG_M_32_CIS: Attagene CIS-FACTORIAL HepG2 Assay for M32 Transcription Factor (Internal Marker) (AID 2282949); details: HepG2 Attagene cis-factorial M32 reporter, mRNA; actives raise or lower the signal;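 also: background control marker of the multiplexed CIS panel rather than a real target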
# Summary of the method: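 Fluorescent capillary electrophoresis peaks of HpaI-digested, FAM-labelled RT-PCR reporter products give the signal. Source: transiently transfected human liver HepG2 cells, 24 h after chemical dosing; bidirectional fitting against DMSO.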
# [13] = ATG_PXRE_CIS: Attagene CIS-FACTORIAL HepG2 Assay for human Pregnane X Receptor Element (PXRE) (AID 2282957); details: HepG2 Attagene CIS-FACTORIAL PXRE reporter, mRNA; actives raise or lower the signal
# Summary of the method: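 HepG2 cells transiently transfected with cis-regulated multiple reporter transcription units; endogenous factor activity measured as reporter mRNA 24 h after dosing. RT-PCR, fluorescent primer extension, HpaI digestion, capillary electrophoresis; bidirectional fit versus DMSO baseline.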
# [14] = ATG_Sox_CIS: Attagene CIS-FACTORIAL HepG2 Assay for human SRY-box transcription factor (SOX) (AID 2282960); details: HepG2 Attagene cis-factorial SOX reporter, mRNA; actives raise or lower the signal
# Summary of the method: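 Transient MRTU transfection of HepG2; 24 h compound incubation; TriZol RNA, oligo(dT) RT, PCR, 6-FAM primer extension, HpaI cut, CE. Bidirectional fit, DMSO = baseline.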
# [15] = target: Transcription factor Sp1 (Homo sapiens) (UniProt P08047); experiment: ATG_Sp1_CIS: Attagene CIS-FACTORIAL HepG2 Assay for human Specificity Protein 1 (Sp1) (AID 2282961); details: HepG2 Sp1 cis-reporter transcription, actives raise or lower the signal
# Chain of Transcription factor Sp1 (Homo sapiens) (P08047 whole entry, looked up): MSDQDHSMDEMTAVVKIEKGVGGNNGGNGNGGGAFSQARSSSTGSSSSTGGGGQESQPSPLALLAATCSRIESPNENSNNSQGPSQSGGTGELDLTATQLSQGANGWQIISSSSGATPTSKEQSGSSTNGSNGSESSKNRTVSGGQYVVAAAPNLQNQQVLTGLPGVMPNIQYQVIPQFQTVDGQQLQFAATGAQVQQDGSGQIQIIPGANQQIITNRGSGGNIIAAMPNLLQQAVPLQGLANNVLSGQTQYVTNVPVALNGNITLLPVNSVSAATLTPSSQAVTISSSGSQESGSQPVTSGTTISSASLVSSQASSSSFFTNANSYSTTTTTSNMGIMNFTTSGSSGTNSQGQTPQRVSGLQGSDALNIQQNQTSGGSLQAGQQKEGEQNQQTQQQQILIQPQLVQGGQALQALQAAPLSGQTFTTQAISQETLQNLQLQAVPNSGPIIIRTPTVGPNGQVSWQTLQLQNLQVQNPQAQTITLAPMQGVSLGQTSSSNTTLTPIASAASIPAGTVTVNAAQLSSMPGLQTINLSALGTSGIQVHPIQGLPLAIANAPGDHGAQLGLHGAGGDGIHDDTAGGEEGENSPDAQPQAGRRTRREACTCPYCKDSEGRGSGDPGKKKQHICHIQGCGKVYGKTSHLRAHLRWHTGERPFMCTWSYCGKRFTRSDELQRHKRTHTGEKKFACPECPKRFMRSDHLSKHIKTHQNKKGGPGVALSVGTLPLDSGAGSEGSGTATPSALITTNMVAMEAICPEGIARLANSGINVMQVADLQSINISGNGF
# Summary of the method: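 Endogenous Sp1 activity was gauged in human liver HepG2 cells bearing transfected reporter units under a cis-regulating promoter. After 24 h dosing, reporter mRNA was quantified by RT-PCR with capillary electrophoresis, and activity fitted bidirectionally versus DMSO.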
# [16] = ATG_SREBP_CIS: Attagene CIS-FACTORIAL HepG2 Assay for human Sterol Regulatory Element Binding (SREBP) (AID 2282962); details: HepG2 Attagene cis-factorial SREBP reporter, mRNA; actives raise or lower the signal
# Summary of the method: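 mRNA induction of transfected cis-promoter reporters in HepG2 cells, 24 h post-dose. Detection: RT-PCR with 6-FAM-labelled products, HpaI digest, capillary electrophoresis. DMSO served as negative control and baseline.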
# [17] = target: Signal transducer and activator of transcription 3 (Homo sapiens) (UniProt P40763); experiment: ATG_STAT3_CIS: Attagene CIS-FACTORIAL HepG2 Assay for human Signal Transducer and Activator of Transcription 3 (STAT3) (AID 2282963); details: HepG2, Attagene cis-factorial STAT3 reporter transcription; actives raise or lower the signal
# Chain of Signal transducer and activator of transcription 3 (Homo sapiens) (P40763 whole entry, looked up): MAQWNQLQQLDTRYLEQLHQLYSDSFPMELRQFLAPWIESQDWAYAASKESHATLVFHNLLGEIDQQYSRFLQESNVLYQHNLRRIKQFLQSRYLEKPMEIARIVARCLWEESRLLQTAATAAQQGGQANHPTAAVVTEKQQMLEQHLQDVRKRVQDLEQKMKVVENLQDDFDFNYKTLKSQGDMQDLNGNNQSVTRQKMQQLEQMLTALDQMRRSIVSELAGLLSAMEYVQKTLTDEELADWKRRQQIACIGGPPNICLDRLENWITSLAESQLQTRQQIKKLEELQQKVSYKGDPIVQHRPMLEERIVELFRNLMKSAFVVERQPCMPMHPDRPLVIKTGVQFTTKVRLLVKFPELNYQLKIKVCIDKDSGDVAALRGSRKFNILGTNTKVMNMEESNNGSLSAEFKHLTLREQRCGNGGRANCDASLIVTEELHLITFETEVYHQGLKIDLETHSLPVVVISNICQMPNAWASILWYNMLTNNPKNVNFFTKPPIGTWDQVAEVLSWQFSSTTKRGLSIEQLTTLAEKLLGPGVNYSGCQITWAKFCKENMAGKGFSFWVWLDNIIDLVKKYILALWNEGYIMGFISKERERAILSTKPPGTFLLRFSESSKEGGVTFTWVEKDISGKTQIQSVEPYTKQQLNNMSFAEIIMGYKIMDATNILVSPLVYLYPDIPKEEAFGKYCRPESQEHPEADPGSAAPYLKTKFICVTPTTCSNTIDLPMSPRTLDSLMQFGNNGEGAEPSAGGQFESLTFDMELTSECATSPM
# Summary of the method: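 Endogenous STAT3-responsive cis-element activity was read in transiently transfected HepG2 cells after 24 h treatment. Reporter transcripts were quantified via RT-PCR and capillary electrophoresis, with DMSO as negative control and bidirectional curve fitting.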
# [18] = ATG_TA_CIS: Attagene CIS-FACTORIAL HepG2 Assay for human TA Basal Promoter (AID 2282964); details: HepG2 Attagene CIS-factorial TA basal promoter reporter; actives raise or lower the signal
# Summary of the method: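 Read-out: fluorescent reporter-transcript fragments resolved by capillary electrophoresis after RT-PCR and HpaI digestion. Source: HepG2 cells carrying transiently transfected multi-reporter cis constructs, treated 24 h. Endpoint fitted bidirectionally relative to DMSO.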
# [19] = ATG_TCF_b_cat_CIS: Attagene CIS-FACTORIAL HepG2 Assay for human T-Cell-Factor with beta-catenin (TCF/b-cat) (AID 2282965); details: HepG2 TCF/beta-catenin cis-reporter transcription, actives raise or lower the signal
# Summary of the method: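 Endogenous transcription factor activity is captured through cis-promoter reporter constructs transiently introduced into human HepG2 liver cells. Induced reporter mRNA is measured after 24 h and fitted bidirectionally relative to DMSO.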
# [20] = ATG_TGFb_CIS: Attagene CIS-FACTORIAL HepG2 Assay for human Transforming Growth Factor (TGF) (AID 2282967); details: HepG2 Attagene CIS TGFb reporter, mRNA transcription; actives raise or lower the signal
# Summary of the method: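 Transient MRTU transfection of HepG2 (FuGene 6). Dose 24 h. TriZol RNA, oligo(dT) RT, PCR, 6-FAM primer extension, HpaI cut, CE. Bidirectional fit, DMSO = baseline.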
smiles,measurement,setting,value
Cc1ccc(C)c2ccccc12,outcome,[1],inactive
same,outcome,[2],inactive
same,outcome,[3],inactive
same,outcome,[4],inactive
same,outcome,[5],inactive
same,outcome,[6],inactive
same,outcome,[7],inactive
same,outcome,[8],inactive
same,outcome,[9],inactive
same,outcome,[10],inactive
same,outcome,[11],inactive
same,outcome,[12],inactive
same,AC50,[13],33.4 µM (active)
same,outcome,[14],inactive
same,outcome,[15],inactive
same,outcome,[16],inactive
same,outcome,[17],inactive
same,outcome,[18],inactive
same,outcome,[19],inactive
same,outcome,[20],inactive
CC(C)C(=O)Cl,outcome,[1],inactive
same,outcome,[2],inactive
same,outcome,[3],inactive
same,outcome,[4],inactive
same,outcome,[5],inactive
same,outcome,[6],inactive
same,outcome,[7],inactive
same,outcome,[8],inactive
same,outcome,[9],inactive
same,outcome,[10],inactive
same,outcome,[11],inactive
same,outcome,[12],inactive
same,outcome,[13],inactive
same,outcome,[14],inactive
same,outcome,[15],inactive
same,outcome,[16],inactive
same,outcome,[17],inactive
same,outcome,[18],inactive
same,outcome,[19],inactive
same,outcome,[20],inactive
Nc1cc(Cl)cc(Cl)c1,outcome,[1],inactive
same,outcome,[2],inactive
same,outcome,[3],inactive
same,outcome,[4],inactive
same,outcome,[5],inactive
same,outcome,[6],inactive
same,outcome,[7],inactive
same,outcome,[8],inactive
same,outcome,[9],inactive
same,outcome,[10],inactive
same,outcome,[11],inactive
same,outcome,[12],inactive
same,outcome,[13],inactive
same,outcome,[14],inactive
same,outcome,[15],inactive
same,outcome,[16],inactive
same,outcome,[17],inactive
same,outcome,[18],inactive
same,AC50,[19],79 µM (active)
same,outcome,[20],inactive
CCCOC(=O)c1ccccc1C(=O)OCCC,outcome,[1],inactive
same,outcome,[2],inactive
same,outcome,[3],inactive
same,outcome,[4],inactive
same,outcome,[5],inactive
same,outcome,[6],inactive
same,outcome,[7],inactive
same,outcome,[8],inactive
same,outcome,[9],inactive
same,outcome,[10],inactive
same,outcome,[11],inactive
same,outcome,[12],inactive
same,AC50,[13],28.9 µM (active)
same,outcome,[14],inactive
same,outcome,[15],inactive
same,outcome,[16],inactive
same,outcome,[17],inactive
same,outcome,[18],inactive
same,outcome,[19],inactive
same,outcome,[20],inactive
O=P1(NCCCl)OCCCN1CCCl (stereo not given),outcome,[1],inactive
same,outcome,[2],inactive
same,outcome,[3],inactive
same,outcome,[4],inactive
same,outcome,[5],inactive
same,outcome,[6],inactive
same,outcome,[7],inactive
same,outcome,[8],inactive
same,outcome,[9],inactive
same,outcome,[10],inactive
same,outcome,[11],inactive
same,outcome,[12],inactive
same,AC50,[13],50.2 µM (active)
same,outcome,[14],inactive
same,outcome,[15],inactive
same,outcome,[16],inactive
same,outcome,[17],inactive
same,outcome,[18],inactive
same,outcome,[19],inactive
same,outcome,[20],inactive
O=C(O)COc1ccccc1,outcome,[1],inactive
same,outcome,[2],inactive
same,outcome,[3],inactive
same,outcome,[4],inactive
same,outcome,[5],inactive
same,outcome,[6],inactive
same,outcome,[7],inactive
same,outcome,[8],inactive
same,outcome,[9],inactive
same,outcome,[10],inactive
same,outcome,[11],inactive
same,outcome,[12],inactive
same,outcome,[13],inactive
same,outcome,[14],inactive
same,outcome,[15],inactive
same,outcome,[16],inactive
same,outcome,[17],inactive
same,outcome,[18],inactive
same,outcome,[19],inactive
same,outcome,[20],inactive
O=c1[nH]c(Cl)c(Cl)cc1Cl,outcome,[1],inactive
same,outcome,[2],inactive
same,outcome,[3],inactive
same,outcome,[4],inactive
same,outcome,[5],inactive
same,outcome,[6],inactive
same,outcome,[7],inactive
same,outcome,[8],inactive
same,outcome,[9],inactive
same,outcome,[10],inactive
same,outcome,[11],inactive
same,outcome,[12],inactive
same,AC50,[13],38.7 µM (active)
same,outcome,[14],inactive
same,outcome,[15],inactive
same,outcome,[16],inactive
same,outcome,[17],inactive
same,outcome,[18],inactive
same,outcome,[19],inactive
same,outcome,[20],inactive
